# In PubChem BioAssay AID1851 (National Center for Advancing Translational Sciences (NCATS), 2009):
# Several values for one entry are separate records, joined by “and”; a condition that tells them apart may be missing. Equal entries are not always repeated. Out of some 16,000 compounds screened, about 5,700 (36%) were called active. Another 24% or so got no clear call; they are omitted. The list shows a part of the results. A number with no mark means an inactive call. Calls come from the whole dose curve; as a rule, active = well fitted curve in the direction sought with a large enough effect; inconclusive = small, poorly fitted or top-dose-only effect, or effect the other way; inactive = no such curve, though single readings can be large or run the other way.
# Biological target: Cytochrome P450 1A2 (Homo sapiens) (UniProt P05177)
# Assay: Cytochrome panel assay with activity outcomes
# Conditions: recombinant CYP, pro-luciferin dealkylation, luminescence, p450-cyp1a2; series mostly up to 57.1 µM
# % is set by controls: 0 for no effect and ±100 for the full control effect.
# Cytochrome P450 1A2 (Homo sapiens), sequence (P05177 whole entry, looked up): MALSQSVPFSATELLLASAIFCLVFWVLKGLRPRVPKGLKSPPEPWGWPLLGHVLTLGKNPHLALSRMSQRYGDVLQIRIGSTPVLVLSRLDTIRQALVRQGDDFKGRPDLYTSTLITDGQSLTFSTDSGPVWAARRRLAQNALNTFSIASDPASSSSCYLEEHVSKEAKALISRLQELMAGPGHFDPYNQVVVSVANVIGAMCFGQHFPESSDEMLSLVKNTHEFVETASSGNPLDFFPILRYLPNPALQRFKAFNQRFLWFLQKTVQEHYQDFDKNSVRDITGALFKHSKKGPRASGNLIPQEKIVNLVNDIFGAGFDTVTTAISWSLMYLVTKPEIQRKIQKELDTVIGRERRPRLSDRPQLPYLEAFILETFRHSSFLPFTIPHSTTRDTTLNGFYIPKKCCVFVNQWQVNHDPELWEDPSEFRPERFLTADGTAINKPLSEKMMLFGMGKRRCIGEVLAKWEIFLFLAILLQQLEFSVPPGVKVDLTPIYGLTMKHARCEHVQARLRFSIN
Compound,"activity, negative = inhibition",AC50
Clc1ccc(/C=N/Nc2nnc(-c3ncc[nH]3)c3ccccc23)cc1,–,0.2 µM (active)
CC(C)N=c1scc(-c2ccco2)n1/N=C/c1ccc(O)c(O)c1,–,15.8 µM (active)
CNc1cc(-c2c(C)noc2C)ncn1,–,5.01 µM (active)
O=c1onc2cnc3ccccc3n12,–,2.51 µM (active)
Cc1ccc(OCC(O)Cn2c3ccccc3c3ccccc32)cc1 (stereo not drawn),–,1.41 µM (active)
O=C(CSc1nnc2c(n1)[nH]c1ccc(F)cc12)OCc1ccccc1,–,0.501 µM (active)
COc1cc2nc(N3CCN(C(=O)OCc4ccccc4)[C@H](C(=O)NC(C)(C)C)C3)nc(N)c2cc1OC,–,inactive
CSc1nc2ccccc2cc1/C=C(\C#N)c1cccc(Cl)c1,–,2 µM (active)
Cc1c(Br)c([N+](=O)[O-])nn1CC(=O)NCc1ccccn1,–,inactive
CC(C)CC(=O)Nc1ccc2c(c1)oc1ccccc12,–,0.794 µM (active)
CCc1sc(-c2c(C#N)c(N)nc3c2CCCCCC3)cc1[N+](=O)[O-],–,2 µM (active)
COCCn1c(=O)c(CCc2ccccc2)nc2cnc(N(C)C)nc21,–,1.26 µM (active)
CCOC(=O)c1cnc2cc(-c3ccc(C)cc3)nn2c1-c1ccccc1,–,2.24 µM (active)
COc1ccc(-c2ccc(C(=S)N3CCN(C(C)=O)CC3)o2)cc1,–,2.24 µM (active)
CC1CC(OCC(O)CN2CCN(Cc3ccccc3)CC2)CC(C)(C)C1 (stereo not drawn),–,inactive
Cc1ccccc1-c1nc(-c2ccc(NC(=O)c3cccs3)cc2)no1,–,14.1 µM (active)
Cc1ccc(SCCNC(=O)c2ccccc2)cc1,–,10 µM (active)
CCC(Sc1nc(C)cc(=O)[nH]1)C(=O)Nc1nc2c(s1)CCCC2 (stereo not drawn),–,12.6 µM (active)
O=C(CCN1C(=O)c2ccccc2C1=O)Oc1ccc2ccccc2c1,–,17.8 µM (active)
O=C1c2ccc3c4c(ccc(c24)C(=O)N1c1ccc2ccccc2c1)CC3,–,0.794 µM (active)
CN1[C@@H]2CC[C@H]1CC(OC(c1ccccc1)c1ccccc1)C2 (stereo partly drawn),–,inactive

Compound,"activity, negative = inhibition",AC50
OCCNc1ncnc2c1ncn2[C@@H]1O[C@@H](CO)[C@H](O)[C@@H]1O,-20.3% [at 11.4 µM],–
Cc1ccc(CC(=O)N2CCN(c3cccc(C(F)(F)F)c3)CC2)cc1,–,31.6 µM (active)
O=C1NC(O)=NC1(c1ccccc1)c1ccccc1,–,inactive
CC(=O)Nc1ccc(S(=O)(=O)NCC2CCC(C(=O)NCCC(C)C)CC2)cc1 (stereo not drawn),–,inactive
O=c1c(-c2cccs2)nc2cncnc2n1C1CC1,–,2.51 µM (active)
COc1ccc(OC)c(NC(=O)c2c3c(nc4ccccc24)CCC3)c1,–,12.6 µM (active)
O=C(OC1CCN(c2ncc(C(F)(F)F)cc2Cl)CC1)c1cccc(C(F)(F)F)c1,–,inactive
OC(CN1CCCCC1)CN1CCCCC1,–,inactive
O=C(O)C1=CCCNC1,–,inactive
Cc1cccc(C(=O)Nc2nnc(-c3ccc(C(C)(C)C)cc3)s2)c1,–,inactive
N=c1nc(N)nc(N)n1-c1ccc(S(N)(=O)=O)cc1,-3.8% [at 2.29 µM],–
CCN(CCCNC(=O)CC(C(=O)N1CCc2ccccc21)n1ccnc1)c1ccccc1 (stereo not drawn),–,3.16 µM (active)
CC1(C)OCC([C@H](O)C2=CCCCC2=O)CO1,-1.5% [at 11.4 µM],–
CC1=N/C(=C\c2ccc([N+](=O)[O-])cc2)C(=O)N1c1ccc(Cl)cc1,–,inactive
C/C(=N\N1CCN(C2c3ccccc3-c3ccccc32)CC1)c1ccncc1,–,8.91 µM (active)
Cn1c(=O)c2c(nc(C(=N)SCC(=O)O)n2C)n(C)c1=O,–,1.26 µM (active)
Cc1ccccc1CN1C2=NCCN2C(=O)C2=C1CCN(Cc1ccccc1)C2,-2.99% [at 11.4 µM],–
Cc1cccc(NC2(C(F)(F)F)N=C(c3ccccc3)NC2=O)n1 (stereo not drawn),–,inactive
O=C(O)Cc1ccc2ocnc2c1,–,inactive
O=C(c1ccncc1)N1CCC2(CC1)CN(c1ccc(-c3ccccc3)cc1)C2,–,inactive
COc1ccc(OCCn2c(C)c(/C=N/n3cnnc3)c3ccccc32)cc1,–,0.398 µM (active)

Compound,"activity, negative = inhibition",AC50
C/C(=N/O)c1ccc2cc(Br)c3ccccc3c2c1,-13.6% [at 2.29 µM],–
NC(N)=NN=Cc1c(Cl)cccc1Cl,–,7.94 µM (active) and 3.98 µM (active)
CN1CCCN(S(=O)(=O)c2ccc3c(c2)OCCO3)CC1,–,inactive
N[C@H](Cn1ccc(=O)n(Cc2ccccc2C(=O)O)c1=O)C(=O)O,–,inactive
COc1ccc(COC(=O)N/N=C2/C[C@@H](O)[C@@H](O)[C@@H]3[C@@H]4C(=O)N([C@@H](C)c5ccccc5)C(=O)[C@H]4CC[C@@H]23)cc1,-1.59% [at 11.4 µM],–
COc1ccc([N+](=O)[O-])cc1NC(=O)CC(C)c1ccccc1 (stereo not drawn),–,5.01 µM (active)
CO[C@H]1COC(=O)[C@@H](C)COC(=O)[C@@H](COCc2ccccc2)NC(=O)C/C=C\[C@H]1C,3.03% [at 11.4 µM],–
c1ccn(-c2ccc(N3CCOCC3)cc2)c1,–,0.251 µM (active)
COc1ccc(C(=O)N2CCC3(CC2)CN(Cc2ccc(C#N)cc2)C3)cc1,–,inactive
CC[C@@H](c1ccccc1)n1c(=O)n2n(c1=O)[C@H]1[C@H](O)[C@H]3O[C@@H]3/C(=N/OCc3ccccc3)[C@@H]1CC2,-0.045% [at 11.4 µM],–
CC[C@H]1CC[C@H]2[C@@H]3CC=C4C[C@H](OC(C)=O)[C@@H](N)C[C@@]4(C)[C@H]3CC[C@@]12C,-5.9% [at 11.4 µM],–
COc1ccc(S(=O)(=O)NCc2ccc(C(=O)N3CCN(c4ccccn4)CC3)cc2)cc1,–,inactive
O=c1ccn(-c2cccc(C(F)(F)F)c2)nc1-c1ccn(-c2ccccc2F)n1,–,5.62 µM (active)
O=S(=O)(NCCCCCCc1ccccc1)c1cccc2c(Cl)cccc12,–,15.8 µM (active)
Cc1nc2cnc(Oc3cccc(Cl)c3)nc2n(CCc2ccccc2)c1=O,–,12.6 µM (active)
Cc1cc(C)n2nc(SCC(=O)N/N=C/c3ccccc3F)nc2n1,–,15.8 µM (active)
c1ccc(Nc2nc(-c3cccnc3)nc3ccccc23)cc1,–,0.398 µM (active)
COc1ccc(C2C(=O)N(C3CCCCCC3)CC(=O)N2Cc2ccccc2)cc1OC (stereo not drawn),–,inactive
O=C(CN(c1ccccc1)S(=O)(=O)c1ccccc1[N+](=O)[O-])NN=C1CCCCCCC1,–,inactive
Cc1ccc(C)c(S(=O)(=O)NC(CC(C)C)C(=O)O)c1 (stereo not drawn),–,inactive
CCC[C@@H]1C[C@@]1(CCC)C(NS(=O)(=O)c1cccc2cccnc12)c1ccc(Cl)cc1 (stereo partly drawn),–,inactive
